From PubChem BioAssay
Sampled rows, rich in hits. Any-hit rate of the full collection: about 4.9%.
SKKanGAS inh – SKKanGAS growth inhibition; AID 1662; inhibition, % at 7.5 µM; S. pyogenes SKKanGAS, kanamycin growth, BacTiter-Glo, 6 h; 300,000 tested, 1.3% active;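 active = mean replicate score, as percent of positive control median, at least 50; inconclusive = mean below 50 but one replicate at or above 50; inactive = mean and every replicate below 50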;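 also: strain carries kanamycin resistance gene driven by streptokinase promoter and grows in 40 µg/ml kanamycin; loss of luminescence reflects streptokinase promoter inhibition or plain growth inhibition; 0% = median of DMSO wells and 100% = positive control at its reference dose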
TIM10 inh – growth inhibitors of TIM10 yeast strain. S. cerevisiae TIM10 strain growth, BacTiter-Glo luminescence, 24 h. inhibition, % at 10 µM. 330,000 tested, 1.4% active. AID 463195;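 active = inhibition of 40% or more at the single tested concentration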;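 also: wild-type TIM10 isogenic control strain grown at permissive 25 °C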
NLRP3 yeast inh – blocks the NALP3 inflammasome reconstituted in yeast; inhibition, % at 10 µM; 330,000 tested, 0.39% active; Yeast reconstituted NLRP3/ASC/caspase-1, beta-gal luminescence, 24 h;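 active = inhibition of 50% or more; inactive = inhibition below 50%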;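 also: plate controls were induced DMSO wells for no effect and uninduced yeast grown without galactose for full effect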
tim23-1 inh – inhibits growth of tim23-1 mutant yeast; S. cerevisiae tim23-1 growth, BacTiter-Glo luminescence, 24 h; inhibition, % at 20 µM; 330,000 tested, 1.3% active;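 active = growth inhibition of the mutant yeast at or above 50%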;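 also: temperature-sensitive mutant grown at 25 °C; plate controls were DMSO-treated mutant yeast for no effect and medium wells lacking yeast for full effect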
NALP1 inh – blocks the NALP1 inflammasome reconstituted in yeast; S. cerevisiae NALP1/ASC/caspase-1 growth, X-gal OD620, 72 h; inhibition, % at 10 µM; 280,000 tested, 0.61% active; AID 2071; in the data active = inhibition mostly above about 24%, no sharp cut-off; inactive = mostly below about 32%
tim10-1 inh – inhibits growth of tim10-1 mutant yeast; S. cerevisiae tim10-1 ts strain growth, BacTiter-Glo, 24 h; inhibition, % at 20 µM; 330,000 tested, 2.2% active;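 active = inhibition of at least 40%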;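 also: mutant grown at 25 °C; 0% = DMSO wells with yeast and 100% = wells holding no yeast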
Active calls of the source: *.

Results for O=C1CCCCC1C(Nc1ccc(Cl)cc1)c1ccccc1 (stereo unspecified) ?
SKKanGAS inh: -0.4; TIM10 inh: 32.4; NLRP3 yeast inh: -6.7; tim23-1 inh: 39.4; NALP1 inh: 15.2; tim10-1 inh: 12.7

How did COc1ccc(C)cc1N(CC(=O)N1CCCCCC1)S(=O)(=O)c1ccc(C)cc1 do in these assays?
SKKanGAS inh: 0.9; TIM10 inh: 13.1; NLRP3 yeast inh: 4.5; tim23-1 inh: 30.9; NALP1 inh: 4.0; tim10-1 inh: 25.6

How did O=C(Nc1cccc(-c2csc(Nc3ccc(Cl)cc3)n2)c1)c1ccccc1 do in these assays?
SKKanGAS inh: 91.4*; TIM10 inh: 38.6; NLRP3 yeast inh: 11.3; tim23-1 inh: 39.5; tim10-1 inh: 21.1

What do the screens show for `O=C(NC(=S)NNC(=O)[C@H]1C[C@@H]1c1ccccc1)c1ccc(F)cc1`?
SKKanGAS inh: 82.2*; TIM10 inh: 25.1; NLRP3 yeast inh: 20.6; tim23-1 inh: -23.2; NALP1 inh: 25.1; tim10-1 inh: -36.3

Results for Cc1ccc(NC2=NCC(Cc3ccc(Br)cc3)S2)cc1 (stereo unspecified) ?
SKKanGAS inh: 85.3*; TIM10 inh: 0.5; NLRP3 yeast inh: 34.0; tim23-1 inh: 4.6; NALP1 inh: 2.8; tim10-1 inh: 21.5

Results for CC(=O)c1cc(NC(=O)c2ccccc2)c(=O)oc1C ?
SKKanGAS inh: 6.0; TIM10 inh: 17.6; NLRP3 yeast inh: 7.8; tim23-1 inh: 21.9; NALP1 inh: 12.3; tim10-1 inh: 15.0

What do the screens show for `C/C(=N\NC(=O)c1cc2ccccc2cc1O)c1ccc(C)o1`?
SKKanGAS inh: 61.8*; TIM10 inh: 3.3; NLRP3 yeast inh: 25.6; tim23-1 inh: 11.9; NALP1 inh: 5.8; tim10-1 inh: -0.9

Results for CCn1cc(C(=O)N2CCCC(N3CCN(c4ccccc4C)CC3)C2)cn1 (stereo unspecified) ?
SKKanGAS inh: -1.2; TIM10 inh: -7.3; NLRP3 yeast inh: 21.1; tim23-1 inh: -1.9; NALP1 inh: -12.6; tim10-1 inh: 0.8

What do the screens show for `CS(=O)(=O)c1nc(-c2ccc(Br)cc2)cc(-c2ccccc2)c1C#N`?
SKKanGAS inh: 4.7; TIM10 inh: 30.4; NLRP3 yeast inh: 5.9; tim23-1 inh: 26.2; NALP1 inh: -3.1; tim10-1 inh: 36.4

How did O=S(=O)(c1ccc2c(c1)OCCO2)N1CCCN(S(=O)(=O)c2c(F)cccc2F)CC1 do in these assays?
TIM10 inh: 3.0; NLRP3 yeast inh: 12.8; tim23-1 inh: 46.0; tim10-1 inh: 31.4

What do the screens show for `CSc1nc(-c2ccccc2)nc(N2CCN(C)CC2)c1C(C)=O`?
SKKanGAS inh: -1.0; TIM10 inh: -52.4; NLRP3 yeast inh: 42.9; tim23-1 inh: -12.5; NALP1 inh: 34.0*; tim10-1 inh: -14.5

How did Cc1cc(C)n2nc(SCC(=O)NC(=O)c3ccccc3)nc2n1 do in these assays?
TIM10 inh: -7.4; NLRP3 yeast inh: 10.8; tim23-1 inh: 11.6; tim10-1 inh: 4.3

Results for Cc1cc(Cl)c2oc(C(=O)N(C)CC3CCOCC3)c(C)c2c1 ?
SKKanGAS inh: -7.7; TIM10 inh: 6.3; NLRP3 yeast inh: 17.1; tim23-1 inh: 32.5; NALP1 inh: -8.9; tim10-1 inh: 32.0

What do the screens show for `O=S(=O)(Nc1cc(Sc2cccc3cccnc23)c(O)c2ccccc12)c1ccc(F)cc1`?
SKKanGAS inh: 87.4*; NALP1 inh: 58.9

Results for CC1(C)Cc2c(cnn2-c2ccc(F)cc2)C(NC(=O)CCN2CCCC2=O)C1 (stereo unspecified) ?
SKKanGAS inh: 1.9; TIM10 inh: 2.0; NLRP3 yeast inh: 12.7; tim23-1 inh: 15.6; NALP1 inh: 5.6; tim10-1 inh: 16.0

What do the screens show for `CCN(CC)c1nc(N)nc(NS(=O)(=O)c2ccc(Cl)cc2)n1`?
SKKanGAS inh: 0.9; TIM10 inh: -2.7; NLRP3 yeast inh: 15.6; tim23-1 inh: 10.8; NALP1 inh: 25.5; tim10-1 inh: 9.9

What do the screens show for `Cc1ccc(C)c(SCC(=O)Nc2nnc(-c3ccccc3)o2)c1`?
SKKanGAS inh: 81.7*; TIM10 inh: 4.3; NLRP3 yeast inh: -1.0; tim23-1 inh: 3.4; NALP1 inh: 3.2; tim10-1 inh: 28.3

How did O=C(NC(=S)Nc1ccc(N2CCOCC2)c(Cl)c1)c1cncc(Br)c1 do in these assays?
SKKanGAS inh: 70.8*; TIM10 inh: -3.2; NLRP3 yeast inh: 26.5; tim23-1 inh: 38.5; NALP1 inh: 9.6; tim10-1 inh: 27.7

Results for COc1cc(C(F)(F)F)nc(-c2ccccn2)n1 ?
SKKanGAS inh: 3.8; TIM10 inh: 0.7; NLRP3 yeast inh: -1.5; tim23-1 inh: 3.3; NALP1 inh: 7.3; tim10-1 inh: 6.7

How did CCOc1ccc(C(=O)Nn2cnnc2)cc1 do in these assays?
SKKanGAS inh: -3.0; TIM10 inh: 10.6; NLRP3 yeast inh: 5.7; tim23-1 inh: 8.4; NALP1 inh: 33.4*; tim10-1 inh: 12.8

How did CCOc1ccc(/C=C2\CCc3ccccc3C2=O)cc1 do in these assays?
SKKanGAS inh: 8.2; TIM10 inh: 19.6; NLRP3 yeast inh: 31.5; tim23-1 inh: 17.5; NALP1 inh: 22.9; tim10-1 inh: 24.4

Results for COc1ccccc1Nc1nc(NCC(C)C)nc(N)c1[N+](=O)[O-] ?
SKKanGAS inh: 1.0; TIM10 inh: 29.4; NLRP3 yeast inh: 28.0; tim23-1 inh: 49.8; NALP1 inh: -22.2; tim10-1 inh: 39.8

Results for COc1ccc(OC)c(-c2cc(C(=O)N3CCN(c4ncccn4)CC3)c3ccccc3n2)c1 ?
SKKanGAS inh: 7.6; TIM10 inh: 30.9; NLRP3 yeast inh: 5.0; tim23-1 inh: 20.7; NALP1 inh: 3.8; tim10-1 inh: 22.1

How did COc1ccc(N=Nc2ccc(O)c3ncccc23)cc1 do in these assays?
SKKanGAS inh: 69.7*; TIM10 inh: -2.9; NLRP3 yeast inh: 31.9; tim23-1 inh: 47.3; tim10-1 inh: 11.3

Results for Cc1ccccc1N=Nc1ccc(O)c2ncccc12 ?
SKKanGAS inh: 105.1*; NALP1 inh: 20.7

How did Cc1ccccc1C(=O)N1CCC(C(=O)NC2CCCC2)CC1 do in these assays?
SKKanGAS inh: 6.1; TIM10 inh: 4.3; NLRP3 yeast inh: 11.7; tim23-1 inh: -5.9; NALP1 inh: 11.8; tim10-1 inh: -13.5
